Measurements as given in PubChem BioAssay (Tox21).
Inconclusive results are not listed. Active and inactive are the calls of the source. Unless noted, calls come from the whole dose curve; as a rule, active = well fitted curve in the direction sought with a large enough effect in the repeat runs; inconclusive = weak or mixed curves; inactive = no such curve, though single readings can be large; an effect the other way counts as inactive or inconclusive.

Columns and labels:
[1] = qHTS assay to identify small molecule agonists of the peroxisome proliferator-activated receptor delta (PPARd) signaling pathway - cell viability counter screen (AID 743211); note: nearly all actives have a fitted effect of over 55% in size
In short: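 Counter screen for cytotoxicity run in parallel with the PPARd reporter screen. Beta-lactamase reporter HEK293H cells exposed to compounds 17 h; ATP-based CellTiter-Glo luminescence quantified viability.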

[2] = target: Peroxisome proliferator-activated receptor delta (Homo sapiens) (UniProt Q03181); assay: qHTS assay to identify small molecule agonists of the peroxisome proliferator-activated receptor delta (PPARd) signaling pathway (AID 743212; calls by dose curve;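 note: HEK293H cells with PPARd UAS beta-lactamase reporter GeneBLAzer system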)
Peroxisome proliferator-activated receptor delta (Homo sapiens), sequence (Q03181 whole entry, looked up): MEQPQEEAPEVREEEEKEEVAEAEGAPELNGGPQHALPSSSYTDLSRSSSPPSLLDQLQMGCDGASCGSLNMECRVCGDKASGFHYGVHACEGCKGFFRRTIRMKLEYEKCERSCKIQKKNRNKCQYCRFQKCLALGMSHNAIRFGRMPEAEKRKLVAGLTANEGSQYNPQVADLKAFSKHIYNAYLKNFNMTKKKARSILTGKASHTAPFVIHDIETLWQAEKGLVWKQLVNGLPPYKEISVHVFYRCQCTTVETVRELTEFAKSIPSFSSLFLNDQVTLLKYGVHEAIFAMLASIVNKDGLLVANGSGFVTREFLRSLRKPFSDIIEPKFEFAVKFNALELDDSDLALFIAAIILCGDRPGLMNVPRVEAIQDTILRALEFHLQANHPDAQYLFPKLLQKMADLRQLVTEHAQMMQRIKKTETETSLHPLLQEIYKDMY
In short: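 Beta-lactamase reporter readout: a ratiometric FRET signal from the LiveBLAzer substrate after 2 h at room temperature. Compound exposure at 37 °C in PPARδ-bla HEK293H cells driven by an upstream activator sequence.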

[3] = qHTS assay to identify small molecule antagonists of the peroxisome proliferator-activated receptor delta (PPARd) signaling pathway - cell viability counter screen (AID 743213); note: nearly all actives have a fitted effect of over 50% in size
In short: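 In this counter screen, HEK293H cells carrying a UAS-beta-lactamase reporter are co-treated with test compounds and 300 nM L165041 (final) for 17 h at 37 C; cell viability is quantified by CellTiter-Glo luminescence.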

[4] = target: Peroxisome proliferator-activated receptor delta (Homo sapiens) (UniProt Q03181); assay: qHTS assay to identify small molecule antagonists of the peroxisome proliferator-activated receptor delta (PPARd) signaling pathway (AID 743215; active = well fitted inhibition curve with a large enough effect in the signal ratio in the repeat runs, not every such curve was filed as active; the % refers to the signal ratio;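 note: cells stimulated with agonist L165041 at 300 nM final during compound exposure; series mostly up to about 62 µM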)
In short: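 Plated HEK293H PPARd-bla cells rested 5 h at 37 C and 5% CO2. Compound, then agonist L165041 at 300 nM final, was added; 17 h at 37 C followed. Substrate loading, 2 h room temperature, fluorescence measured.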

[5] = qHTS assay to identify small molecule agonists of the farnesoid-X-receptor (FXR) signaling pathway - cell viability counter screen (AID 743218); note: nearly all actives have a fitted effect of over 45% in size
In short: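 Viability of FXR-bla HEK 293T cells is measured by ATP-based CellTiter-Glo luminescence following 16 h compound treatment at 37 C and a prior 2 h room-temperature beta-lactamase substrate step.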

[6] = qHTS assay to identify small molecule antagonists of the farnesoid-X-receptor (FXR) signaling pathway - cell viability counter screen (AID 743221; active = well fitted cell-killing curve with a large enough effect in the repeat runs, not every such curve was filed as active; note: nearly all actives have a fitted effect of over 50% in size)
In short: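 Multiplexed counter screen: viability of FXR-bla HEK 293T cells under agonist stimulation by chenodeoxycholic acid (50 uM, final) and test compound for 16 h at 37 C, measured by CellTiter-Glo luminescence in the reporter wells.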

[7] = target: Vitamin D3 receptor (Homo sapiens) (UniProt P11473); assay: qHTS assay to identify small molecule agonists of the vitamin D receptor (VDR) signaling pathway (AID 743222; calls by dose curve)
Vitamin D3 receptor (Homo sapiens), sequence (P11473 whole entry, looked up): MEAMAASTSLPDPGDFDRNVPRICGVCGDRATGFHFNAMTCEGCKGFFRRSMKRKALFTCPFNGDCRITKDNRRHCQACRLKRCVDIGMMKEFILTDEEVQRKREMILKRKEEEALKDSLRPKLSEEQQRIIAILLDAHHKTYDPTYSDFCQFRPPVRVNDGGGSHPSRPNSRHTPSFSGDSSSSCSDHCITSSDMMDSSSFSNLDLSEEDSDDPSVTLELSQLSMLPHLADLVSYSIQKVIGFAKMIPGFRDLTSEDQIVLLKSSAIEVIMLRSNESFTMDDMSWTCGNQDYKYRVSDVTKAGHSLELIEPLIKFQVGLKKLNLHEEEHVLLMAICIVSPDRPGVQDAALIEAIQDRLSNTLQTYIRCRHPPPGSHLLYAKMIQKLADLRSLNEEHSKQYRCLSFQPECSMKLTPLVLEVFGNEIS
In short: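 Fluorescence from cleaved LiveBLAzer B/G FRET substrate served as readout. VDR-bla cells had been treated 16 h at 37C with test compounds in DMSO, following a 4 h settling period, and substrate was loaded for 2 h at RT.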

[8] = target: Vitamin D3 receptor (Homo sapiens) (UniProt P11473); assay: qHTS assay to identify small molecule antagonists of the vitamin D receptor (VDR) signaling pathway (AID 743223; active = well fitted inhibition curve with a large enough effect in the signal ratio in the repeat runs, not every such curve was filed as active; the % refers to the signal ratio)
In short: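 Cells carrying a VDR-driven beta-lactamase reporter (VDR-bla) were co-treated with compound and 3 nM final 1alpha,25-dihydroxyvitamin D3 for 16 h at 37C; reporter activity was measured as FRET substrate fluorescence after 2 h at room temperature.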

[9] = qHTS assay to identify small molecule agonists of the vitamin D receptor (VDR) signaling pathway - cell viability counter screen (AID 743224); note: series mostly up to about 63 µM; nearly all actives have a fitted effect of over 50% in size
In short: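 Compounds were pin-transferred onto VDR-bla cells plated 4 h earlier; following 16 h incubation at 37C, cell viability was quantified by CellTiter-Glo luminescence after 30 min at room temperature.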

[10] = qHTS assay to identify small molecule antagonists of the vitamin D receptor (VDR) signaling pathway - cell viability counter screen (AID 743225); note: nearly all actives have a fitted effect of over 50% in size
In short: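 HEK293T VDR-bla; cpd + 1a,25-(OH)2D3 3 nM final, 16 h 37C/5% CO2; B/G FRET substrate 2 h RT; then CellTiter-Glo 30 min RT, luminescence.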

[11] = qHTS assay to identify small molecule agonists of the NFkB signaling pathway (AID 1159509; active = well fitted curve in the direction sought with a large enough effect in the signal ratio in the repeat runs, not every such curve was filed as active; the % refers to the signal ratio; note: series mostly up to about 61 µM)
In short: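 Pathway activation was measured in ME-180 cells stably expressing beta-lactamase under NF-kB response element control. Substrate cleavage was read as the 460/530 nm emission shift after 5 hr compound incubation.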

[12] = qHTS assay to identify small molecule agonists of the endoplasmic reticulum stress response signaling pathway (AID 1159516; active = well fitted activation curve with a large enough effect in the signal ratio in the repeat runs, not every such curve was filed as active; the % refers to the signal ratio)
In short: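 Using a HeLa line with an ESRE-driven beta-lactamase gene, agonist activity was measured by FRET substrate fluorescence (460 and 530 nm emission) after cells were treated with compounds for 5 hr at 37 C and 5% CO2.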

[13] = qHTS assay to identify small molecule agonists of the endoplasmic reticulum stress response signaling pathway - cell viability counter screen (AID 1159517; calls by dose curve)
In short: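 ESRE-bla HeLa cells (1,500/well) were plated overnight at 37 C and exposed to compounds for 5 hr. After the 2 hr beta-lactamase substrate read, CellTiter-Glo went into the same wells, and luminescence was read after 30 min at room temperature.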

[14] = qHTS assay to identify small molecule antagonists of the retinoid-related orphan receptor gamma (ROR-gamma) signaling pathway - cell viability counter screen (AID 1159520); note: nearly all actives have a fitted effect of over 50% in size
In short: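 Cytotoxicity was read from cellular ATP (CellTiter-Glo luminescence) after 16 hr at 37 C with 1 uM doxycycline induction. The inducer was added 2 hr after compound transfer to Tet-on ROR gamma CHO cells.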

[15] = qHTS assay to identify small molecule agonists of the AP-1 signaling pathway - cell viability counter screen (AID 1159525; calls by dose curve; note: nearly all actives have a fitted effect of over 55% in size)
In short: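 Intracellular ATP by Cell Titer Glo luminescence (30 min, RT) in the same ME-180 AP-1-bla wells after the 5 h compound exposure at 37 °C. Normalised to tetra n-octyl ammonium bromide and DMSO controls.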

[16] = qHTS assay to identify small molecule agonists of the AP-1 signaling pathway (AID 1159526; calls by dose curve)
[17] = target: Bile acid receptor (Homo sapiens) (UniProt Q96RI1); assay: qHTS assay to identify small molecule antagonists of the farnesoid-X-receptor (FXR) signaling pathway (AID 743217; active = well fitted inhibition curve with a large enough effect in the signal ratio in the repeat runs, not every such curve was filed as active; the % refers to the signal ratio)
Bile acid receptor (Homo sapiens), sequence (Q96RI1 whole entry, looked up): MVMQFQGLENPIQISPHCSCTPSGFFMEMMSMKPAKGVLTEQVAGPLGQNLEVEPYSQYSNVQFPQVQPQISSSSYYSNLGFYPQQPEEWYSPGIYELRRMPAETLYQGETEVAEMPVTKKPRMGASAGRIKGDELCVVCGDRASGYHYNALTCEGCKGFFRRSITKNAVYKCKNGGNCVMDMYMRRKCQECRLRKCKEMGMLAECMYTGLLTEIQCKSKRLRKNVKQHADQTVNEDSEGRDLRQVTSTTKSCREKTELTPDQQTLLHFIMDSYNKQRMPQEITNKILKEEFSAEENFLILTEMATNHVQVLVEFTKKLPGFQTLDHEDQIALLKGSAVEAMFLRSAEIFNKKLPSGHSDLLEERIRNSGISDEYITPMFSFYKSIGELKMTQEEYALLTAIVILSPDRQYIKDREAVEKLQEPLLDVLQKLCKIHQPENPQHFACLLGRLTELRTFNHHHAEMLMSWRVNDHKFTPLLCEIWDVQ
In short: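 Screen of the Tox21 10K library in quantitative HTS format using FXR-UAS-bla HEK 293T reporter cells. Agonist chenodeoxycholic acid, 50 uM final, added with compounds; 16 h incubation at 37 °C; beta-lactamase FRET fluorescence measured.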

[18] = target: Bile acid receptor (Homo sapiens) (UniProt Q96RI1); assay: qHTS assay to identify small molecule agonists of the farnesoid-X-receptor (FXR) signaling pathway (AID 743220; active = well fitted activation curve with a large enough effect in the signal ratio in the repeat runs, not every such curve was filed as active; the % refers to the signal ratio)
In short: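 FXR-UAS-bla HEK 293T cells carrying a UAS-driven beta-lactamase reporter were plated for 5 h at 37C/5% CO2, then exposed to DMSO-dissolved Tox21 10K compounds for 16 h at 37C. A LiveBLAzer B/G FRET substrate was loaded for 2 h at room temperature before fluorescence reading.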

[19] = target: Nuclear receptor ROR-gamma (Homo sapiens) (UniProt P51449); assay: qHTS assay to identify small molecule antagonists of the retinoid-related orphan receptor gamma (ROR-gamma) signaling pathway (AID 1159521)
In short: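 Cells were plated, rested 4 h at 37 C, exposed to compounds for 2 h, then given 1 uM final doxycycline hyclate to induce RORγ expression. After 16 h, ONE-Glo luminescence from the ROR response element reporter was measured.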

[20] = qHTS assay to identify small molecule agonists of the NFkB signaling pathway - cell viability counter screen (AID 1159515; calls by dose curve; note: series mostly up to about 61 µM; nearly all actives have a fitted effect of over 55% in size)
In short: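 Parallel cytotoxicity counter screen in ME-180 cells carrying an NFkB-response-element beta-lactamase reporter, 2,000 cells/well. Compound exposure lasted 5 hr at 37 C, 5% CO2. Cell viability was quantified by CellTiter-Glo luminescence.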

Measured: Potency

CC(C)C(=O)Nc1cccc(C(F)(F)F)c1
not listed: [17] | [18] | [19] | [20]
inactive: all other assays above

Cc1nc([N+](=O)[O-])cn1-c1ccc([N+](=O)[O-])cc1
not listed: [4] | [7] | [20]
inactive: all other assays above

CC(CC(=O)O)CC(C)(C)C (stereo not given)
not listed: [4] | [14] | [20]
inactive: all other assays above

CO[Si](CCCS)(OC)OC
not listed: [4] | [6] | [7] | [8] | [14] | [20]
inactive: all other assays above

CC(C)=CC(C)(C)C
not listed: [2] | [4] | [10] | [11] | [15]
inactive: all other assays above

Cc1nc2n(c(=O)c1CCN1CCC(C(=O)c3ccc(F)cc3)CC1)CCS2
not listed: [1] | [20]
inactive: all other assays above

OC(CCN1CCCCC1)(c1ccccc1)c1ccccc1
inactive: [1] | [3] | [5] | [6] | [10] | [11] | [12] | [13] | [14] | [15] | [16]

C=CC(C)(O)CC/C=C(\C)CC (stereo not given)
not listed: [5] | [14] | [17] | [18] | [20]
inactive: all other assays above

CC(=O)c1ccc(OCC(=O)N2CCCCC2)cc1
not listed: [1] | [4] | [20]
inactive: all other assays above

O=C(/C=C/c1ccccc1)NCCO
not listed: [17] | [18] | [19] | [20]
inactive: all other assays above

CCCCCCCCCCCCCC(=O)OC
not listed: [1] | [8] | [15] | [17] | [18] | [20]
inactive: all other assays above

C=C(C)[C@@H]1CC[C@@H](C)C[C@@H]1O
inactive: [1] | [3] | [5] | [9] | [10] | [12] | [13] | [14] | [19] | [15] | [16]

CC(C)(C)c1ccc(C=O)cc1
not listed: [13] | [14] | [17] | [18] | [20]
inactive: all other assays above

Nc1ccc(S(=O)(=O)Nc2ccccn2)cc1
not listed: [4] | [8] | [14] | [20]
inactive: all other assays above

CCCOCCOCCOCCO
not listed: [5] | [8] | [13] | [15] | [20]
inactive: all other assays above

CCCCCCCCCCCCCCCC(=O)NCCO
not listed: [4] | [7] | [20]
inactive: all other assays above

O=[Si]=O
not listed: [1] | [6] | [7] | [14] | [17] | [18] | [19] | [20]
inactive: all other assays above

CCCCC[Si](OCC)(OCC)OCC
not listed: [5] | [7] | [8] | [17] | [18] | [20]
inactive: all other assays above
